In PubChem BioAssay AID1159580 (chemical genetic matrix, 2015):
Where “and” joins values, the source holds several entries; their conditions need not be identical. Equal entries are not always repeated. The campaign covered roughly 5,500 compounds. About 2,000 (36%) were called active. Inconclusive results (about 18%) are left out. Cut-off read from the data, not from the text of the source: active = normalized growth mostly below about 0.91 (no sharp cut-off); inconclusive = no clear call, values can overlap the other calls; inactive = mostly above about 0.92. This is one part of the list.

Experiment: chemical genetic growth profiling, strain panel (AID 1159580);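 note: tested at 20 µM; growth read once vehicle control cultures reached saturation at 30 °C; 1 = growth at the plate median or of vehicle wells; lower values mean less growth of the strain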
Settings: S. cerevisiae deletion strains, growth OD

Measured: normalized growth

Cc1cc(-c2ccccc2)nnc1NCCN1CCOCC1
inactive: locus YAL013W, strain DEP1, stronger effect = lower value 1 | locus YAL021C, strain ccr4, stronger effect = lower value 0.985 | locus YAL026C, strain drs2, stronger effect = lower value 0.991 | locus YAL030W, strain snc1, stronger effect = lower value 0.986 | locus YBL061C, strain skt5, stronger effect = lower value 0.991 | locus YBR009C, strain hhf1, stronger effect = lower value 0.989 | locus YBR021W, strain FUR4, stronger effect = lower value 0.999 | locus YBR023C, strain chs3, stronger effect = lower value 0.989 | locus YBR171W, strain sec66, stronger effect = lower value 0.977 | locus YBR229C, strain ROT2, stronger effect = lower value 1.01 | locus YBR231C, strain swc5, stronger effect = lower value 0.989 | locus YBR279W, strain paf1, stronger effect = lower value 0.986 | locus YCL011C, strain gbp2, stronger effect = lower value 0.983 | locus YCL016C, strain dcc1, stronger effect = lower value 0.984 | locus YCL029C, strain bik1, stronger effect = lower value 0.964 | locus YCL061C, strain MRC1, stronger effect = lower value 0.985 | locus YCL069W, strain vba3, stronger effect = lower value 0.988 | locus YCR088W, strain abp1, stronger effect = lower value 0.99 | locus YDL005C, strain med2, stronger effect = lower value 0.99 | locus YDL035C, strain GPR1, stronger effect = lower value 1.03 | locus YDL040C, strain nat1, stronger effect = lower value 0.992 | locus YDL074C, strain BRE1, stronger effect = lower value 0.986 | locus YDL101C, strain DUN1, stronger effect = lower value 0.995 | locus YDL134C, strain PPH21, stronger effect = lower value 1.01 | locus YDL185W, strain tfp1, stronger effect = lower value 0.941 | locus YDL192W, strain arf1, stronger effect = lower value 0.974 | locus YDR001C, strain nth1, stronger effect = lower value 0.99 | locus YDR069C, strain doa4, stronger effect = lower value 1 | locus YDR101C, strain arx1, stronger effect = lower value 0.977 | locus YDR137W, strain rgp1, stronger effect = lower value 0.991 | locus YDR150W, strain NUM1, stronger effect = lower value 0.992 | locus YDR159W, strain sac3, stronger effect = lower value 1.01 | locus YDR162C, strain NBP2, stronger effect = lower value 1.01 | locus YDR195W, strain ref2 0.974 | locus YDR297W, strain sur2, stronger effect = lower value 0.997 | locus YDR318W, strain mcm21, stronger effect = lower value 0.98 | locus YDR334W, strain swr1, stronger effect = lower value 0.983 | locus YDR335W, strain msn5, stronger effect = lower value 0.986 | locus YDR388W, stronger effect = lower value 0.986 | locus YDR392W, strain spt3, stronger effect = lower value 0.924 | locus YDR502C, strain sam2, stronger effect = lower value 1 | locus YEL003W, strain gim4, stronger effect = lower value 0.998 | locus YEL037C, strain rad23, stronger effect = lower value 0.994 | locus YEL061C, strain CIN8 (second series), stronger effect = lower value 0.991 | locus YEL061C, strain CIN8, stronger effect = lower value 0.997 | locus YER015W, strain faa2, stronger effect = lower value 0.997 | locus YER016W, strain bim1, stronger effect = lower value 1 | locus YER110C, stronger effect = lower value 0.982 | locus YER111C, strain swi4, stronger effect = lower value 0.985 | locus YER155C, strain BEM2 (second series), stronger effect = lower value 1 | locus YER155C, strain BEM2, stronger effect = lower value 1 | locus YER167W, strain BCK2, stronger effect = lower value 1 | locus YFR010W, strain ubp6, stronger effect = lower value 0.992 | locus YGL078C, strain dbp3, stronger effect = lower value 0.991 | locus YGL086W, strain mad1, stronger effect = lower value 1.01 | locus YGL167C, strain pmr1, stronger effect = lower value 0.991 | locus YGL173C, strain kem1, stronger effect = lower value 0.983 | locus YGL227W, strain vid30, stronger effect = lower value 0.987 | locus YGL240W, strain doc1, stronger effect = lower value 0.974 | locus YGL248W, strain PDE1, stronger effect = lower value 1.02 | locus YGL253W, strain hxk2, stronger effect = lower value 0.987 | locus YGR078C, strain PAC10, stronger effect = lower value 1 | locus YGR135W, strain pre9, stronger effect = lower value 0.993 | locus YGR229C, strain SMI1, stronger effect = lower value 1.03 | locus YGR252W, strain gcn5, stronger effect = lower value 1.13 | locus YHR013C, strain ard1, stronger effect = lower value 0.983 | locus YHR027C, strain rpn1, stronger effect = lower value 0.987 | locus YHR030C, strain SLT2, stronger effect = lower value 1 and 0.966 | locus YHR079C, strain IRE1 (second series), stronger effect = lower value 0.972 | locus YHR079C, strain IRE1, stronger effect = lower value 0.961 | locus YHR094C, strain hxt1, stronger effect = lower value 0.969 | locus YHR129C, strain ARP1, stronger effect = lower value 0.996 | locus YHR142W, strain chs7, stronger effect = lower value 0.981 | locus YHR200W, strain rpn10, stronger effect = lower value 0.97 | locus YIL066C, strain RNR3, stronger effect = lower value 1.01 | locus YIL073C, strain SPO22, stronger effect = lower value 0.953 | locus YIL125W, strain kgd1, stronger effect = lower value 0.977 | locus YIR030C, strain dcg1, stronger effect = lower value 0.979 | locus YJL092W, strain hpr5, stronger effect = lower value 0.988 | locus YJL095W, strain BCK1 (second series), stronger effect = lower value 0.99 | locus YJL095W, strain BCK1, stronger effect = lower value 0.976 and 0.961 | locus YJL115W, strain asf1, stronger effect = lower value 0.991 | locus YJL129C, strain trk1, stronger effect = lower value 0.968 | locus YJL134W, strain LCB3, stronger effect = lower value 1.01 | locus YJL154C, strain vps35, stronger effect = lower value 1 | locus YJL164C, strain tpk1, stronger effect = lower value 0.987 | locus YJL166W, strain qcr8, stronger effect = lower value 0.993 | locus YJL168C, strain set2, stronger effect = lower value 0.973 | locus YJL187C, strain SWE1 (second series), stronger effect = lower value 0.997 | locus YJL187C, strain SWE1, stronger effect = lower value 0.986 | locus YJR043C, strain POL32, stronger effect = lower value 0.99 | locus YJR066W, strain TOR1, stronger effect = lower value 0.918
